Reference: PubChem BioAssay AID1159580 (chemical genetic matrix, 2015)
Out of some 5,500 compounds screened, about 2,000 (36%) were called active. Roughly 18% stayed inconclusive and do not appear here. Rule as the data show it: active = normalized growth mostly below about 0.91 (no sharp cut-off); inconclusive = no clear call, values can overlap the other calls; inactive = mostly above about 0.92. Some of the results follow.

Assay: chemical genetic growth profiling, strain panel (AID 1159580);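 also: tested at 20 µM; growth read once vehicle control cultures reached saturation at 30 °C; 1 = growth at the plate median or of vehicle wells; lower values mean less growth of the strain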
Conditions: growth OD

Measured: normalized growth

CNc1ccc(C(=O)CC(O)CCC(C)C2OC(=O)CC(O)CC(=O)CC(O)CC(O)CC(O)CC(O)CC3(O)CC(O)C(C(=O)OC)C(CC(OC4OC(C)C(O)C(N)C4O)/C=C/C=C/C=C/C=C/C=C/C=C/C=C/C2C)O3)cc1 (stereo unspecified)
active: S. cerevisiae deletion strains, locus YAL013W, strain DEP1, active compounds read low 0.0566 | S. cerevisiae deletion strains, locus YBR021W, strain FUR4, active compounds read low 0.0931 | S. cerevisiae deletion strains, locus YBR229C, strain ROT2, active compounds read low 0.0524 | S. cerevisiae deletion strains, locus YCL029C, strain bik1, active compounds read low 0.0837 | S. cerevisiae deletion strains, locus YDL035C, strain GPR1, active compounds read low 0.0535 | S. cerevisiae deletion strains, locus YDL074C, strain BRE1, active compounds read low 0.0938 | S. cerevisiae deletion strains, locus YDL101C, strain DUN1, active compounds read low 0.0651 | S. cerevisiae deletion strains, locus YDL134C, strain PPH21, active compounds read low 0.0946 | S. cerevisiae deletion strains, locus YDL185W, strain tfp1, active compounds read low 0.056 | S. cerevisiae deletion strains, locus YDL192W, strain arf1, active compounds read low 0.0619 | S. cerevisiae deletion strains, locus YDR101C, strain arx1, active compounds read low 0.0612 | S. cerevisiae deletion strains, locus YDR150W, strain NUM1, active compounds read low 0.0603 | S. cerevisiae deletion strains, locus YDR162C, strain NBP2, active compounds read low 0.0526 | S. cerevisiae deletion strains, locus YDR318W, strain mcm21, active compounds read low 0.0791 | S. cerevisiae deletion strains, locus YDR388W, active compounds read low 0.0583 | S. cerevisiae deletion strains, locus YDR502C, strain sam2, active compounds read low 0.0726 | S. cerevisiae deletion strains, locus YEL061C, strain CIN8, active compounds read low 0.133 | S. cerevisiae deletion strains, locus YER110C, active compounds read low 0.11 | S. cerevisiae deletion strains, locus YER155C, strain BEM2, active compounds read low 0.0648 | S. cerevisiae deletion strains, locus YER167W, strain BCK2, active compounds read low 0.0539 | S. cerevisiae deletion strains, locus YGL078C, strain dbp3, active compounds read low 0.0564 | S. cerevisiae deletion strains, locus YGL086W, strain mad1, active compounds read low 0.0591 | S. cerevisiae deletion strains, locus YGL248W, strain PDE1, active compounds read low 0.11 | S. cerevisiae deletion strains, locus YGR078C, strain PAC10, active compounds read low 0.0538 | S. cerevisiae deletion strains, locus YGR135W, strain pre9, active compounds read low 0.0705 | S. cerevisiae deletion strains, locus YGR229C, strain SMI1, active compounds read low 0.0606 | S. cerevisiae deletion strains, locus YGR252W, strain gcn5, active compounds read low 0.194 | S. cerevisiae deletion strains, locus YHR030C, strain SLT2, active compounds read low 0.0491 | S. cerevisiae deletion strains, locus YHR079C, strain IRE1 (second series), active compounds read low 0.0787 | S. cerevisiae deletion strains, locus YHR094C, strain hxt1, active compounds read low 0.119 | S. cerevisiae deletion strains, locus YHR129C, strain ARP1, active compounds read low 0.0557 | S. cerevisiae deletion strains, locus YHR200W, strain rpn10, active compounds read low 0.0615 | S. cerevisiae deletion strains, locus YIL066C, strain RNR3, active compounds read low 0.12 | S. cerevisiae deletion strains, locus YIL073C, strain SPO22, active compounds read low 0.63 | S. cerevisiae deletion strains, locus YIL125W, strain kgd1, active compounds read low 0.0582 | S. cerevisiae deletion strains, locus YIR030C, strain dcg1, active compounds read low 0.0683 | S. cerevisiae deletion strains, locus YJL095W, strain BCK1, active compounds read low 0.0555 | S. cerevisiae deletion strains, locus YJL134W, strain LCB3, active compounds read low 0.0513 | S. cerevisiae deletion strains, locus YJL168C, strain set2, active compounds read low 0.119 | S. cerevisiae deletion strains, locus YJL187C, strain SWE1 (second series), active compounds read low 0.0564 | S. cerevisiae deletion strains, locus YJR043C, strain POL32, active compounds read low 0.0719 | S. cerevisiae deletion strains, locus YJR075W, strain HOC1, active compounds read low 0.0687 | S. cerevisiae deletion strains, locus YKL009W, strain mrt4, active compounds read low 0.0698 | S. cerevisiae deletion strains, locus YKL068W, active compounds read low 0.0536 | S. cerevisiae deletion strains, locus YKL085W, strain MDH1 (second series), active compounds read low 0.0497 | S. cerevisiae deletion strains, locus YKL085W, strain MDH1, active compounds read low 0.0497 | S. cerevisiae deletion strains, locus YKL190W, strain CNB1, active compounds read low 0.0588 | S. cerevisiae deletion strains, locus YKR001C, strain vps1, active compounds read low 0.0648 | S. cerevisiae deletion strains, locus YLR039C, strain RIC1, active compounds read low 0.0872 | S. cerevisiae deletion strains, locus YLR058C, strain SHM2, active compounds read low 0.0574 | S. cerevisiae deletion strains, locus YLR102C, strain apc9, active compounds read low 0.0963 | S. cerevisiae deletion strains, locus YLR262C, strain YPT6, active compounds read low 0.0942 | S. cerevisiae deletion strains, locus YLR268W, strain sec22, active compounds read low 0.0696 | S. cerevisiae deletion strains, locus YLR330W, strain CHS5, active compounds read low 0.0514 | S. cerevisiae deletion strains, locus YLR342W, strain FKS1 (second series), active compounds read low 0.0823 | S. cerevisiae deletion strains, locus YLR371W, strain rom2, active compounds read low 0.0741 | S. cerevisiae deletion strains, locus YLR418C, strain cdc73, active compounds read low 0.0943 | S. cerevisiae deletion strains, locus YML016C, strain PPZ1, active compounds read low 0.136 | S. cerevisiae deletion strains, locus YML032C, strain rad52, active compounds read low 0.0764 | S. cerevisiae deletion strains, locus YML124C, strain tub3, active compounds read low 0.0593 | S. cerevisiae deletion strains, locus YMR078C, strain ctf18, active compounds read low 0.0766 | S. cerevisiae deletion strains, locus YMR223W, strain ubp8, active compounds read low 0.0693 | S. cerevisiae deletion strains, locus YMR263W, strain SAP30, active compounds read low 0.0638 | S. cerevisiae deletion strains, locus YMR307W, strain GAS1, active compounds read low 0.109 | S. cerevisiae deletion strains, locus YNL067W, strain RPL9B, active compounds read low 0.0557 | S. cerevisiae deletion strains, locus YNL128W, strain TEP1, active compounds read low 0.0601 | S. cerevisiae deletion strains, locus YNL153C, strain GIM3, active compounds read low 0.0467 | S. cerevisiae deletion strains, locus YNL233W, strain BNI4, active compounds read low 0.0536 | S. cerevisiae deletion strains, locus YNL250W, strain rad50, active compounds read low 0.0761 | S. cerevisiae deletion strains, locus YNL271C, strain bni1, active compounds read low 0.0615 | S. cerevisiae deletion strains, locus YNL298W, strain CLA4, active compounds read low 0.0597 | S. cerevisiae deletion strains, locus YNL307C, strain MCK1, active compounds read low 0.0706 | S. cerevisiae deletion strains, locus YNL322C, strain KRE1, active compounds read low 0.0507 | S. cerevisiae deletion strains, locus YNR052C, strain pop2, active compounds read low 0.0636 | S. cerevisiae deletion strains, locus YOL006C, strain TOP1, active compounds read low 0.132 | S. cerevisiae deletion strains, locus YOL147C, strain pex11, active compounds read low 0.0576 | S. cerevisiae deletion strains, locus YOR061W, strain CKA2, active compounds read low 0.0583 | S. cerevisiae deletion strains, locus YOR069W, strain VPS5, active compounds read low 0.0477 | S. cerevisiae deletion strains, locus YOR136W, strain idh2, active compounds read low 0.074 | S. cerevisiae deletion strains, locus YOR144C, strain elg1, active compounds read low 0.0585 | S. cerevisiae deletion strains, locus YOR184W, strain ser1, active compounds read low 0.075 | S. cerevisiae deletion strains, locus YOR316C, strain cot1, active compounds read low 0.1 | S. cerevisiae deletion strains, locus YPL055C, strain LGE1, active compounds read low 0.0726 | S. cerevisiae deletion strains, locus YPL241C, strain CIN2, active compounds read low 0.0521 | S. cerevisiae deletion strains, locus YPR119W, strain clb2, active compounds read low 0.0662 | S. cerevisiae deletion strains, locus YPR141C, strain kar3, active compounds read low 0.0657 | S. cerevisiae deletion strains, locus YPR163C, strain tif3, active compounds read low 0.0749 | S. cerevisiae deletion strains, locus YPR167C, strain met16, active compounds read low 0.0645 | S. cerevisiae deletion strains, strain wtn01, active compounds read low 0.061 | S. cerevisiae strains, strain wild type, active compounds read low 0.0494
inactive: S. cerevisiae deletion strains, locus YOL012C, strain htz1 0.225
